Sampled rows, rich in hits. Any-hit rate of the full collection: about 7.4%.
FLuc inh: Firefly luciferase inhibition profiling of diverse chemical library using quantitative high-throughput screening; Luciferin 4-monooxygenase (Photinus pyralis), P08659; purified P. pyralis luciferase, luminescence, biochemical; Potency, µM (titrated, usually from 115 µM), usual class: inhibitors; 76,000 compounds, 2.5% hits; note: nearly all actives have a fitted effect of over 65% in size
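Biochemical qHTS: compound (6-point titration) added to 10uM D-luciferin plus 10uM ATP in Tris acetate pH 7.5 buffer with Mg, Tween-20 and BSA, then purified enzyme at 10nM; light output imaged.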
HEK cytotox: Cytotoxic Profiling in HEK 293 Cell Line of Diverse Libraries Using Quantitative High-Throughput Screening; 94,000 compounds, 6.6% hits; Potency, µM (titrated, usually from 115 µM), for the others: top-dose activity change, negative = cytotoxicity, usual class: inhibitors; AID 1345083, 2018; HEK 293 viability, ATP luminescence (CellTiter-Glo), 48-72 h; note: nearly all actives have a fitted effect of over 60% in size
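HEK 293 cells seeded at 250 cells/well were exposed to compound for 48 or 72 hr at 37 degree Celsius. Viability taken as ATP content by CellTiter-Glo luminescence.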
SNCA expr inhib: Primary qHTS assay for inhibitors of alpha-synuclein gene (SNCA) expression. HEK-293 SNCA-luciferase knock-in, luminescence, 24 h. Potency, µM (series often up to 57.2 µM), without a hit: at the highest dose activity change, negative = inhibition, hits mostly inhibitors. 140,000 compounds, 0.17% hits;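 note: plate controls were DMSO cells for no effect and cell-free wells for full effect; nearly all actives have a fitted effect of over 45% in size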
NPR1 antag: Natriuretic polypeptide receptor (hNpr1) antagonism - Primary qHTS; Atrial natriuretic peptide receptor 1 (Homo sapiens), P16066; HEK293 hNpr1 GloSensor cGMP, ANP-stimulated luminescence; Potency, µM (titrated, usually from 46.3 µM), inactives show top-dose activity change, negative = inhibition, hits mostly inhibitors; 76,000 compounds, 1.6% hits; AID 1347048, 2019; calls by dose curve; note: nearly all actives have a fitted effect of over 60% in size
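HEK293 cells stably expressing human Npr1 and cGMP GloSensor pGS-40F, loaded 2 h with 2% GloSensor reagent, given compound 30 min at room temperature. Luminescence read before and 20 min after 0.1 nM hNppA.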
NIH3T3 tox: Cytotoxic Profiling in NIH 3T3 Cell Line of Diverse Libraries Using Quantitative High-Throughput Screening. NIH 3T3 viability, CellTiter-Glo ATP luminescence, 48-72 h. Potency, µM (series often up to 96.7 µM), for the others: at the top dose activity change, negative = cytotoxicity, most hits filed as inhibitors. 94,000 compounds, 4.3% hits; note: nearly all actives have a fitted effect of over 55% in size
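Viability of NIH 3T3 cells after 48 or 72 hr compound treatment at 37 °C was assessed by CellTiter-Glo, with luminescence imaged following a 10 min room-temperature step.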
SNCA viab count: GF-AFC viability counterscreen for inhibitors of alpha-synuclein gene (SNCA) expression; HEK-293-SNCA-luc viability, GF-AFC fluorescence, 24 h; Potency, µM (titrated, usually from 57.1 µM), for the others: at the highest dose activity change, negative = cytotoxicity, usual class: cytotoxic; 150,000 compounds, 0.12% hits;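 note: 0% = DMSO-treated cells and -100% = medium-only wells without cells; nearly all actives have a fitted effect of over 30% in size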
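Cytotoxicity counterscreen: after 24 h compound treatment of genome-edited SNCA-luciferase HEK-293 cells, live-cell protease substrate GF-AFC read by fluorescence after 30 min; activity scaled between DMSO (0%) and medium-only (-100%), curves Hill-fitted.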
* = called active by the depositor; i = inactive; ? = inconclusive; / = not tested or not shown; [ ] = dose if it differs, or a comment. Unless noted, calls come from the whole dose curve; as a rule, active = well fitted curve in the direction sought with a large enough effect; inconclusive = small, poorly fitted or top-dose-only effect, or another doubt; inactive = no such curve, though single readings can be large; an effect the other way counts as inactive or inconclusive. Unless noted, % is set by controls: 0 for no effect and ±100 for the full control effect; potency is the fitted concentration of half-maximal effect.

SMILES	FLuc inh	HEK cytotox	SNCA expr inhib	NPR1 antag	NIH3T3 tox	SNCA viab count
COc1cncc(Nc2cnc3ccc(-c4ccc(F)cc4)nn23)c1	i	100µM*	45%[87.6 µM]	-24%[70.6 µM]	79µM*	-3%[87.6 µM]
Cc1noc2c(N3CC[S+](=O)([O-])CC3)cc(-c3cccc(C(F)(F)F)c3)nc12	i	?	-16%[87.6 µM]	10%[70.6 µM]	?	0%[87.6 µM]
CCC(Sc1nc2nccnc2c(=O)n1Cc1ccccc1Cl)C(=O)NC1CCCCC1 (stereo not given)	/	/	3.5µM*	/	/	?
Cc1ncc2n1C(=O)N(C1CCN(Cc3ccc(F)cc3)CC1)C2	i	?	?	23%[70.6 µM]	-25%[138 µM]	?
COCCOCc1nc(C2CCN(C(=O)Nc3ccccc3F)CC2)no1	i	i	-20%	6%	2%	5%
CC1(C)[C@H](Cc2cc(CN3CCCCC3)on2)C[C@@H]1NC(=O)c1ccco1	i	?	1%[87.6 µM]	3%[70.6 µM]	?	-24%[87.6 µM]
CC(C)C[C@@H]1N[C@H](C(=O)NCC2CC2)Cc2cn(Cc3ccncc3)c3cccc1c23	i	35µM*	?	-16%[70.6 µM]	?	?
O=C(NCc1ccc(Cl)cc1)c1cc2cccnn2n1	45µM*	?	-5%[87.6 µM]	0%[70.6 µM]	?	6%[87.6 µM]
CC(C)[C@H](NC(=O)Cn1nc2c(cc1=O)CCCCC2)C(=O)O	22µM*	4%	125%	5%	i	1%
c1cncc(-c2cc(-c3ccc4cn[nH]c4c3)cn3cncc23)c1	?	?	?	-12%[70.6 µM]	?	-9%[87.6 µM]
CCN(CC)CCOc1ccc(C(=C(Cl)c2ccccc2)c2ccccc2)cc1	/	/	-21%	/	/	2%
Cn1c(=O)n([C@H]2CCCN(C(=O)c3ccn[nH]3)C2)c2ncccc21	i	i	18%	1%	i	2%
CC(C)(C)c1ccc(-c2cc(C[C@H]3CNCC[C@H]3CC(=O)N3CCC(Cc4ccccc4)CC3)no2)cc1	i	-9%	-4%	4%	-5%	1%
CCn1cc(S(=O)(=O)N2CC3(CCCCC3)CC2COc2ccc(OC)cc2)cn1 (stereo not given)	/	32µM*	?	/	?	-20%
Cc1ccc(CNC(=O)Cn2c(C)ccc(NS(=O)(=O)c3ccccc3)c2=O)cc1	i	-16%	-17%	-7%	-2%	8%
CCCCc1cc(C[C@H]2CNCC[C@H]2CC(=O)N2CCC(Cc3ccccc3)CC2)no1	i	?	-8%	2%	28µM*	?
C=CCn1cc2c3c(cccc31)[C@H](CC(C)C)N[C@H](C(=O)NCc1ccccc1)C2	i	?	1%[87.6 µM]	-17%[70.6 µM]	?	-19%[87.6 µM]
COc1cccc(CN2Cc3nc(-c4cccc(NC(C)=O)c4)ccc3OCC2=O)c1	i	79µM*	-22%[87.6 µM]	-15%[70.6 µM]	?	-16%[87.6 µM]
CCC1(N2CCN(C(=O)c3cccc(OC(F)(F)F)c3)CC2)CCN(S(C)(=O)=O)C1 (stereo not given)	i	-30%	-6%	5%	-22%	14%
COc1ccc(CNC(=O)N2CCCC2c2noc(COc3ccc(C)cc3)n2)cc1 (stereo not given)	i	?	40%	-18%	?	2%
CC1CCC2(CC1)NC(=O)N(CC(=O)Nc1cccc(C(F)(F)F)c1)C2=O (stereo not given)	i	25µM*	-26%	-10%	?	-22%
O=C(C[C@@H]1CCNC[C@@H]1Cc1cc(COc2ccccc2)on1)N1CCOCC1	i	-25%[172 µM]	6%[87.6 µM]	5%[70.6 µM]	-12%[174 µM]	-2%[87.6 µM]
Cc1ccccc1NC(=O)C1CCc2nc(N3CCN(C(=O)C(C)C)CC3)sc2C1 (stereo not given)	i	10µM*	14%	-8%	35µM*	?

High-throughput results as filed in PubChem BioAssay.
